Source: PubChem BioAssay
Values joined by “and” are separate entries in the source; they are usually repeats but may differ in a detail not shown here. Equal values may be shown once. Results filed as inconclusive are left out. Active and inactive are the calls of the source.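 The calls were made as follows, unless noted: active = normalized viability below 100% at a tested concentration; inactive = the rest.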

Key:
[1] = viability loss in pontine glioma line – cell-based, SU-DIPG-XVII, MIPE5.0, CellTiter-Glo, qHTS, dose response (AID 1347060; cut-off not given, nearly all actives have AC50 up to about 26 µM;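 as to AC50: cells exposed to compound for 48 hours before viability readout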); details: CellTiter-Glo ATP luminescence
[2] = viability loss in pontine glioma line – cell-based, SU-DIPG-XIII, MIPE4.0, CellTiter-Glo, qHTS, dose response (AID 1347061; cut-off not given, nearly all actives have AC50 up to about 37 µM;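 also: cells exposed to compound for 48 hours before readout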); details: CellTiter-Glo ATP luminescence
[3] = viability loss in pontine glioma line – cell-based, JHH-DIPG-1, MIPE4.0, CellTiter-Glo, qHTS, dose response (AID 1347062; cut-off not given, nearly all actives have AC50 up to about 27 µM;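 as to AC50: cells exposed to compound for two days before readout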); details: JHH-DIPG-1 viability, CellTiter-Glo ATP luminescence
[4] = viability loss in pontine glioma line – cell-based, SU-DIPG-IV, MIPE4.0, CellTiter-Glo, qHTS, dose response (AID 1347063; cut-off not given, nearly all actives have AC50 up to about 30 µM;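 also: compound exposure lasted 48 hours before the viability readout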); details: CellTiter-Glo ATP luminescence
[5] = viability loss in pontine glioma line – cell-based, SU-DIPG-XIII, MIPE5.0, CellTiter-Glo, qHTS, dose response (AID 1347064; cut-off not given, nearly all actives have AC50 up to about 23 µM;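 as to AC50: cells exposed to compound for 48 hours before the viability read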); details: CellTiter-Glo ATP luminescence
[6] = viability loss in pontine glioma line – cell-based, SU-DIPG-XXV, MIPE5.0, CellTiter-Glo, qHTS, dose response (AID 1347065; cut-off not given, nearly all actives have AC50 up to about 26 µM;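 also: cells exposed to compound for 48 hours before ATP readout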); details: CellTiter-Glo ATP luminescence
[7] = growth inhibition of DIPG cells – cell-based, MIPE4.0 library, CellTiter-Glo luminescence, qHTS (AID 1347066; cut-off not given, nearly all actives have AC50 up to about 30 µM;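 also: cells exposed to compound for 48 hours before readout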); details: SU-DIPG-VI viability, CellTiter-Glo ATP luminescence
[8] = JHH-DIPG-1 glioma cell viability, MIPE5.0 library, CellTiter-Glo luminescence, qHTS (AID 1347067; cut-off not given, nearly all actives have AC50 up to about 26 µM;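 also: cells exposed to compound for 48 hours before readout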); details: JHH-DIPG-1 glioma viability, CellTiter-Glo ATP luminescence
[9] = growth inhibition of DIPG cells – cell-based, MIPE5.0 library, qHTS (AID 1347068; cut-off not given, nearly all actives have IC50 up to about 30 µM;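 as to IC50: cells exposed to compound for 48 hours before viability readout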); details: SU-DIPG-XXV viability
[10] = viability loss with induced miR-34 in A549 – imaging, A549 dox-inducible miR-34, nuclei and caspase counts, primary screen (AID 1347080;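 active = compounds whose cell count with miR-34 switched on is under 0.7 times the count with it off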); details: A549 miR-34 inducible, Hoechst nuclei count, 48 h
[11] = compounds altering HSF1 focus formation in cells – imaging, Selleck Cancer Library (AID 1347162; in the data active = plate-normalised HSF1 focus index below about 0.46); details: human cells, HSF1 nuclear foci imaging, at 10 µM; SSMD: measured here: HSF1 foci SSMD mean; cell count: measured here: cell number; plate-normalised HSF1 focus index: stronger effect = lower value
[12] = MELAS cybrid and Rieske KO viability enhancers – cell-based, MELAS cybrids, Rieske KO mouse fibroblasts, CellTiter-Glo, primary screen (AID 1508586;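 active = mean z-score across replicates of 1.96 or higher in either the MELAS or the Rieske mutant cell line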;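 also: z relative to plate mean and SD of compound and empty wells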); details: low glucose
[13] = drug combination growth inhibition, ovarian cancer – cell-based, oncology-focused library, rucaparib conditional, profiling panel (AID 1508598); details: patient-derived ovarian cancer cells, CellTiter-Glo viability, 144 h, stronger effect = lower value
[14] = galactose survival enhancers in mitochondrial complex I cybrids – cell-based, galactose medium, ATP luminescence, primary screen (AID 1645843;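 active = z-score of at least 1.8 in each of two replicates, scored against plate mean and spread of sample wells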;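 also: positive z means more ATP and so rescue of galactose-driven cybrid death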); details: complex I mutant cybrid cells, 72 h, stronger effect = higher value

CS(=O)(=O)c1cccc(CNc2nc(Nc3ccc4c(c3)CCC(=O)N4)ncc2C(F)(F)F)c1
active: AC50 [1] 6.61 µM | AC50 [2] 18.7 µM | AC50 [3] 16.6 µM | AC50 [4] 18.7 µM | AC50 [5] 8.33 µM | AC50 [6] 4.68 µM | AC50 [7] 16.6 µM | AC50 [8] 2.35 µM | IC50 [9] 8.33 µM | viability ([13]; at 0.000305 µM, OCI-C5x cells, with rucaparib 10 µM, 100% = cells with rucaparib alone) 98.4% | viability ([13]; at 0.000305 µM, OCI-P5x cells, with rucaparib 20 µM, 100% = cells with rucaparib alone) 88.7% | viability ([13]; at 0.00122 µM, OCI-P5x cells, with rucaparib 20 µM, 100% = cells with rucaparib alone) 84.8% | viability ([13]; at 0.00488 µM, OCI-P5x cells, with rucaparib 20 µM, 100% = cells with rucaparib alone) 93.9% | viability ([13]; at 0.0195 µM, OCI-P5x cells, with rucaparib 20 µM, 100% = cells with rucaparib alone) 91.7% | viability ([13]; at 0.0781 µM, OCI-P5x cells, with rucaparib 20 µM, 100% = cells with rucaparib alone) 88% | viability ([13]; at 0.313 µM, OCI-P5x cells, with rucaparib 20 µM, 100% = cells with rucaparib alone) 93.7% | viability ([13]; at 1.25 µM, OCI-P5x cells, with rucaparib 20 µM, 100% = cells with rucaparib alone) 75.9% | viability ([13]; at 5 µM, OCI-C5x cells, with rucaparib 10 µM, 100% = cells with rucaparib alone) 56.8% | viability ([13]; at 5 µM, OCI-C5x cells, without rucaparib) 59.8% | viability ([13]; at 5 µM, OCI-P5x cells, with rucaparib 20 µM, 100% = cells with rucaparib alone) 44.7% | viability ([13]; at 5 µM, OCI-P5x cells, without rucaparib) 74.7%
inactive: fold change ([10]; stronger effect = lower value, cell number ratio, induced over uninduced) 0.913 and 0.835 | plate-normalised HSF1 focus index [11] 0.911 | z-score ([12]; MELAS cybrid survival, CellTiter-Glo 48 h, stronger effect = higher value) -0.299 | viability ([13]; at 0.000305 µM, OCI-C5x cells, without rucaparib) 109% | viability ([13]; at 0.000305 µM, OCI-P5x cells, without rucaparib) 101% | viability ([13]; at 0.00122 µM, OCI-C5x cells, with rucaparib 10 µM, 100% = cells with rucaparib alone) 108% | viability ([13]; at 0.00122 µM, OCI-C5x cells, without rucaparib) 114% | viability ([13]; at 0.00122 µM, OCI-P5x cells, without rucaparib) 106% | viability ([13]; at 0.00488 µM, OCI-C5x cells, with rucaparib 10 µM, 100% = cells with rucaparib alone) 113% | viability ([13]; at 0.00488 µM, OCI-C5x cells, without rucaparib) 112% | viability ([13]; at 0.00488 µM, OCI-P5x cells, without rucaparib) 109% | viability ([13]; at 0.0195 µM, OCI-C5x cells, with rucaparib 10 µM, 100% = cells with rucaparib alone) 104% | viability ([13]; at 0.0195 µM, OCI-C5x cells, without rucaparib) 109% | viability ([13]; at 0.0195 µM, OCI-P5x cells, without rucaparib) 108% | viability ([13]; at 0.0781 µM, OCI-C5x cells, with rucaparib 10 µM, 100% = cells with rucaparib alone) 102% | viability ([13]; at 0.0781 µM, OCI-C5x cells, without rucaparib) 109% | viability ([13]; at 0.0781 µM, OCI-P5x cells, without rucaparib) 112% | viability ([13]; at 0.313 µM, OCI-C5x cells, with rucaparib 10 µM, 100% = cells with rucaparib alone) 108% | viability ([13]; at 0.313 µM, OCI-C5x cells, without rucaparib) 116% | viability ([13]; at 0.313 µM, OCI-P5x cells, without rucaparib) 115% | viability ([13]; at 1.25 µM, OCI-C5x cells, with rucaparib 10 µM, 100% = cells with rucaparib alone) 113% | viability ([13]; at 1.25 µM, OCI-C5x cells, without rucaparib) 116% | viability ([13]; at 1.25 µM, OCI-P5x cells, without rucaparib) 107% | z-score [14] -0.545
1440 and 2320: cell count ([10]; measured here: total cells without miR-34 induction)
7540: cell count [11]
-0.256: z-score ([12]; Rieske KO mouse fibroblast survival, CellTiter-Glo 72 h)
-1.44: SSMD [11]
1320 and 1930: cell count ([10]; measured here: total cells with miR-34 induction, stronger effect = lower value)
0.606 and 1.43: fold change ([10]; measured here: relative caspase fold change +Dox/-Dox)

C[C@@H](Oc1ccc2[nH]nc(/C=C/c3cnn(CCO)c3)c2c1)c1c(Cl)cncc1Cl
active: AC50 [1] 0.0295 µM | AC50 [2] 0.418 µM | AC50 [3] 20.9 µM | AC50 [4] 5.9 µM | AC50 [5] 0.0148 µM | AC50 [6] 0.0105 µM | AC50 [7] 16.6 µM | AC50 [8] 0.468 µM | IC50 [9] 2.09 µM

OCCCNc1cc(-c2ccnc(Nc3cccc(Cl)c3)n2)ccn1
inactive: outcome [7]
active: AC50 [1] 0.132 µM | AC50 [2] 0.148 µM | AC50 [3] 0.148 µM | AC50 [4] 0.0526 µM | AC50 [5] 0.0833 µM | AC50 [6] 0.132 µM | AC50 [8] 0.118 µM | IC50 [9] 0.148 µM

COc1cc(O)c2c(c1)C1OC1C[C@H](O)[C@H](O)C(=O)/C=C\C[C@H](C)OC2=O (some centres not stated)
active: AC50 [1] 0.661 µM | AC50 [2] 0.662 µM | AC50 [3] 5.9 µM | AC50 [4] 4.18 µM | AC50 [5] 0.661 µM | AC50 [6] 0.934 µM | AC50 [7] 13.2 µM | AC50 [8] 4.17 µM | IC50 [9] 18.6 µM

CCC(=O)O[C@]1(C(=O)CO)CC[C@H]2[C@@H]3CCC4=CC(=O)CC[C@]4(C)[C@H]3CC[C@@]21C
inactive: outcome [1] | outcome [2] | outcome [3] | outcome [4] | outcome [5] | outcome [6] | outcome [7] | outcome [8] | outcome [9]
